# Measurements published in the supplement of paper PMC8728848.
# Shown is part of a subset that was picked to be rich in the strongest signals.
# B1: Mg3lysM (Mycosphaerella graminicola) (protein)
# chain: APQNPPTSCSAAPQPTGTGSPGTVCGSTTFTNYTVKAGDTLGAIAKQYNSGVCDIAKVNGIDNPDYIKPDQVLSIPANCVTPDNTSCVKPVPVITNTCVLGVGSTYTVKSGDSFSAIATSFNITLASLEARNPQIPNYDLIFPGQVINTPLCPNSVCDSIGTYVIESGDIFYNLAQSNNVTVGQLESLNVNVNVTDIHPGDIIILPHNCHNITASA
# Legend:
# Test in all cases: glycan array binding signal (z-score within array); higher = stronger binding
# Details in all cases: glycan notation: IUPAC condensed, linker removed
# Fuc(a1-2)Gal = biological target: Fuc(a1-2)Gal
# In short: (§1)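 The Consortium for Functional Glycomics database supplied 3228 glycan arrays, of which those lacking an available protein sequence were dropped. The binding signal, a within-array Z-score, was averaged across arrays of the same protein sequence and across linkers. Negative scores can be read as non-binding.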
# [1] = biological target: Fuc(a1-2)Gal(b1-3)GlcNAc(b1-3)Gal(b1-4)Glc
# In short: as §1
# [2] = biological target: Fuc(a1-2)Gal(b1-3)GlcNAc(b1-3)[Fuc(a1-2)Gal(b1-3)GlcNAc(b1-6)]GalNAc
# In short: as §1
# Fuc(a1-2)Gal(b1-4)GlcNAc = biological target: Fuc(a1-2)Gal(b1-4)GlcNAc
# In short: as §1
# [3] = biological target: Fuc(a1-2)Gal(b1-4)GlcNAc(b1-6)GalNAc
# In short: as §1
# [4] = biological target: Fuc(a1-2)Gal6S(b1-3)GlcNAc6S
# In short: as §1
# [5] = biological target: Fuc(a1-2)Gal6S(b1-4)Glc6S
# In short: as §1
# [6] = biological target: Fuc(a1-2)[Gal(a1-3)]Gal(b1-3)GlcNAc(b1-2)Man(a1-3)[Fuc(a1-2)[Gal(a1-3)]Gal(b1-3)GlcNAc(b1-2)Man(a1-6)]Man(b1-4)GlcNAc(b1-4)[Fuc(a1-6)]GlcNAc
# In short: as §1
# [7] = biological target: Fuc(a1-2)[Gal(a1-3)]Gal(b1-4)GlcNAc(b1-3)GalNAc
# In short: as §1
# [8] = biological target: Fuc(a1-2)[GalNAc(a1-3)]Gal(b1-4)Glc
# In short: as §1
# [9] = biological target: Fuc(a1-2)[GalNAc(a1-3)]Gal(b1-4)GlcNAc(b1-2)Man(a1-3)[Fuc(a1-2)[GalNAc(a1-3)]Gal(b1-4)GlcNAc(b1-2)Man(a1-6)]Man(b1-4)GlcNAc(b1-4)[Fuc(a1-6)]GlcNAc
# In short: as §1
# [10] = biological target: Fuc(a1-3)[Gal(b1-4)]GlcNAc6S
# In short: as §1
# [11] = biological target: Fuc(a1-3)[Gal3S(b1-4)]Glc
# In short: as §1
# [12] = biological target: Gal(a1-3)Gal(b1-4)GlcNAc(b1-2)Man(a1-3)[Gal(a1-3)Gal(b1-4)GlcNAc(b1-2)Man(a1-6)]Man(b1-4)GlcNAc(b1-4)GlcNAc
# In short: as §1
# Gal(b1-3)GalNAc(b1-3)Gal = biological target: Gal(b1-3)GalNAc(b1-3)Gal
# In short: as §1
# [13] = biological target: Gal(b1-3)GlcNAc(a1-6)Gal(b1-4)GlcNAc
# In short: as §1
# Gal(b1-3)GlcNAc(b1-2)Man = biological target: Gal(b1-3)GlcNAc(b1-2)Man
# In short: as §1
# [14] = biological target: Gal(b1-3)GlcNAc(b1-3)Gal(b1-4)Glc
# In short: as §1
# [15] = biological target: Gal(b1-3)GlcNAc(b1-3)Gal(b1-4)GlcNAc(b1-2)[Gal(b1-3)GlcNAc(b1-3)Gal(b1-4)GlcNAc(b1-6)]Man(a1-6)[Gal(b1-3)GlcNAc(b1-3)Gal(b1-4)GlcNAc(b1-2)Man(a1-3)]Man(b1-4)GlcNAc(b1-4)[Fuc(a1-6)]GlcNAc
# In short: as §1
# [16] = biological target: Gal(b1-3)GlcNAc(b1-3)Gal(b1-4)GlcNAc(b1-3)Gal(b1-4)GlcNAc(b1-2)[Gal(b1-3)GlcNAc(b1-3)Gal(b1-4)GlcNAc(b1-3)Gal(b1-4)GlcNAc(b1-6)]Man(a1-6)[Gal(b1-3)GlcNAc(b1-3)Gal(b1-4)GlcNAc(b1-3)Gal(b1-4)GlcNAc(b1-2)Man(a1-3)]Man(b1-4)GlcNAc(b1-4)[Fuc(a1-6)]GlcNAc
# In short: as §1
# [17] = biological target: Gal(b1-3)GlcNAc(b1-3)Gal(b1-4)[Fuc(a1-3)]GlcNAc
# In short: as §1
# Gal(b1-4)GlcNAc(b1-2)Man = biological target: Gal(b1-4)GlcNAc(b1-2)Man
# In short: as §1
# [18] = biological target: Gal(b1-4)GlcNAc(b1-3)Gal(b1-4)GlcNAc(b1-3)Gal(b1-4)GlcNAc(b1-2)Man(a1-3)[Gal(b1-4)GlcNAc(b1-3)Gal(b1-4)GlcNAc(b1-3)Gal(b1-4)GlcNAc(b1-2)Man(a1-6)]Man(b1-4)GlcNAc(b1-4)[Fuc(a1-6)]GlcNAc
# In short: as §1
# [19] = biological target: Gal(b1-4)GlcNAc(b1-3)Gal(b1-4)GlcNAc(b1-3)Gal(b1-4)GlcNAc(b1-3)Gal(b1-4)GlcNAc(b1-3)Gal(b1-4)GlcNAc(b1-2)[Gal(b1-4)GlcNAc(b1-3)Gal(b1-4)GlcNAc(b1-3)Gal(b1-4)GlcNAc(b1-3)Gal(b1-4)GlcNAc(b1-3)Gal(b1-4)GlcNAc(b1-6)]Man(a1-6)[Gal(b1-4)GlcNAc(b1-3)Gal(b1-4)GlcNAc(b1-3)Gal(b1-4)GlcNAc(b1-3)Gal(b1-4)GlcNAc(b1-3)Gal(b1-4)GlcNAc(b1-2)Man(a1-3)]Man(b1-4)GlcNAc(b1-4)[Fuc(a1-6)]GlcNAc
# In short: as §1
# [20] = biological target: Gal(b1-4)GlcNAc(b1-3)Gal(b1-4)GlcNAc(b1-6)[Gal(b1-3)]GalNAc
# In short: as §1
# Gal3S(b1-4)Glc6S = biological target: Gal3S(b1-4)Glc6S
# In short: as §1
# Gal6S(b1-4)Glc = biological target: Gal6S(b1-4)Glc
# In short: as §1
# [21] = biological target: GalNAc(b1-3)Gal(a1-6)Gal(b1-4)Glc
# In short: as §1
# [22] = biological target: GlcNAc(a1-6)Gal(b1-4)GlcNAc
# In short: as §1
# [23] = biological target: GlcNAc(b1-2)[GlcNAc(b1-4)]Man(a1-3)[GlcNAc(b1-4)][GlcNAc(b1-2)[GlcNAc(b1-6)]Man(a1-6)]Man(b1-4)GlcNAc(b1-4)[Fuc(a1-6)]GlcNAc
# In short: as §1
binder,measurement,setting,value
B1,glycan array binding signal (z-score),Fuc(a1-2)Gal,-0.076
same,glycan array binding signal (z-score),[1],-0.042
same,glycan array binding signal (z-score),[2],0.259
same,glycan array binding signal (z-score),Fuc(a1-2)Gal(b1-4)GlcNAc,-0.021
same,glycan array binding signal (z-score),[3],-0.086
same,glycan array binding signal (z-score),[4],-0.089
same,glycan array binding signal (z-score),[5],-0.1
same,glycan array binding signal (z-score),[6],-0.127
same,glycan array binding signal (z-score),[7],-0.118
same,glycan array binding signal (z-score),[8],-0.072
same,glycan array binding signal (z-score),[9],0.01
same,glycan array binding signal (z-score),[10],0.023
same,glycan array binding signal (z-score),[11],-0.089
same,glycan array binding signal (z-score),[12],-0.058
same,glycan array binding signal (z-score),Gal(b1-3)GalNAc(b1-3)Gal,0.131
same,glycan array binding signal (z-score),[13],-0.12
same,glycan array binding signal (z-score),Gal(b1-3)GlcNAc(b1-2)Man,-0.123
same,glycan array binding signal (z-score),[14],-0.065
same,glycan array binding signal (z-score),[15],0.063
same,glycan array binding signal (z-score),[16],0.15
same,glycan array binding signal (z-score),[17],-0.157
same,glycan array binding signal (z-score),Gal(b1-4)GlcNAc(b1-2)Man,-0.039
same,glycan array binding signal (z-score),[18],-0.107
same,glycan array binding signal (z-score),[19],0.14
same,glycan array binding signal (z-score),[20],-0.078
same,glycan array binding signal (z-score),Gal3S(b1-4)Glc6S,-0.101
same,glycan array binding signal (z-score),Gal6S(b1-4)Glc,-0.027
same,glycan array binding signal (z-score),[21],-0.127
same,glycan array binding signal (z-score),[22],-0.108
same,glycan array binding signal (z-score),[23],-0.113
